# MEKK2wt PB1 HTS: raises or lowers MEK5 binding to wildtype human MEKK2 PB1 domain | Q9Y2U5 | bead flow cytometry, Alexa488-MEK5 binding to MEKK2 WT; actives lie on both sides | 290,000 compounds, 1.1% hits | binding response (% of control), % at 10 µM; in the data active = binding response below about 67% or above about 130%
# GRK2 aptamer HTS: human GRK2 inhibition via aptamer displacement | inhibition of aptamer binding, % at 10 µM | 330,000 compounds, 0.59% hits | bead flow cytometry, FAM-aptamer displacement from GRK2;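 active = inhibition of aptamer binding above 40%, roughly 3 SD of noise, on plates passing a quality check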;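 also: median bead fluorescence of bound FAM aptamer so fluorescent compounds give negative values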
# Target sequence (P25098 whole entry, looked up): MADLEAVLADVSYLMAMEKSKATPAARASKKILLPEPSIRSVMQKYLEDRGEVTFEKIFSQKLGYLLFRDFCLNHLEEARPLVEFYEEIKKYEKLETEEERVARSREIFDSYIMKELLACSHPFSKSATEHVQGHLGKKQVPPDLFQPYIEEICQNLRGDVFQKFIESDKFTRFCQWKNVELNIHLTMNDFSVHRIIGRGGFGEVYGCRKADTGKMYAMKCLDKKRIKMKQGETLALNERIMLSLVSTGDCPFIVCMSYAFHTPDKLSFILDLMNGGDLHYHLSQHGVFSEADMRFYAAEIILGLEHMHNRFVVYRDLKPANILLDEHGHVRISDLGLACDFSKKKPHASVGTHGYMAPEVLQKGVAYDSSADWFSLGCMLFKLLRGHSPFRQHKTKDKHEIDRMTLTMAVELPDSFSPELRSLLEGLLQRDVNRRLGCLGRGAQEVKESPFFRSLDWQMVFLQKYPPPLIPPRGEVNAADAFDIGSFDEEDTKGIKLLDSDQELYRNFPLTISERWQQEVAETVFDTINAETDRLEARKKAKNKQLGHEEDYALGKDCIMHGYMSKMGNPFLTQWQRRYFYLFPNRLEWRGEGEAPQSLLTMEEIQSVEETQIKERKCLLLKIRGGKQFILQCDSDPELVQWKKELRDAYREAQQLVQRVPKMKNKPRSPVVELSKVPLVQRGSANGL
# MEKK3 PB1 HTS: modulators (inhibitors or enhancers) of MEK5 binding to human MEKK3 PB1 domain; Q99759; bead-based flow cytometry, Alexa488-MEK5 binding to MEKK3; actives lie on both sides; 0 = blocked by unlabeled MEK5, 100 = vehicle; binding response (% of control), % at 10 µM; 290,000 compounds, 1.4% hits;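 active = binding response more than 3 SD above or below the average of its plate-row segment, actives on both sides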;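 also: Alexa488 bead fluorescence after subtracting the streptavidin-only scavenger bead signal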
# MEKK2mut PB1 HTS: signal of MEK5 binding to mutant human MEKK2 PB1 domain; bead flow cytometry, Alexa488-MEK5 binding to MEKK2 mutant; percent response, % at 10 µM; 290,000 compounds, 0.35% hits; in the data active = percent response above about 24%, passing the limit was not always enough
# MEKK2wt confirm: raises or lowers MEK5 binding to wildtype human MEKK2, retest; shares compounds with MEKK3 PB1 HTS; bead flow cytometry, Alexa488-MEK5 binding to MEKK2 WT; actives lie on both sides; binding response (% of control), % at 10 µM; 5,900 compounds, 2.4% hits; AID 1892; in the data active = binding response below about 16% or above about 210%; inactive = in between
# MEKK2mut-MEK5: signal of MEK5 binding to mutant human MEKK2, retest. AID 1893. bead flow cytometry, Alexa488-MEK5 binding to MEKK2 mutant. shares compounds with MEKK3 PB1 HTS. 5,900 compounds, 2% hits. percent response, % at 10 µM; in the data active = percent response mostly above about 71%, no sharp cut-off; inactive = mostly below about 38%;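 also: higher means compound restores mutant binding toward wildtype level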
# MEKK3-MEK5 inh: MEKK3-MEK5 PB1 inhibition, single concentration confirmation; bead flow cytometry, Alexa488-MEK5 binding to MEKK3; hits give low values; binding response (% of control), % at 10 µM; AID 1894; shares compounds with MEKK3 PB1 HTS; 5,900 compounds, 1.8% hits;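 active = binding response below 72% of control, or above a set upper limit, though filed actives all read lower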;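 also: 100% = DMSO only wells and 0% = binding blocked by excess unlabeled MEK5; lower values mean stronger disruption of MEK5 binding to MEKK3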
# * = called active by the depositor; x = no result given; ! = a repeat was not active; [ ] = another dose, or the depositor's remark. Only some compounds are listed: those with a hit (about 2.5% of all), similar ones and a draw of the others.
SMILES,MEKK2wt PB1 HTS,GRK2 aptamer HTS,MEKK3 PB1 HTS,MEKK2mut PB1 HTS,MEKK2wt confirm,MEKK2mut-MEK5,MEKK3-MEK5 inh
COC(=O)c1c(C)oc(C)c1S(=O)(=O)N(Cc1ccccc1)C(C)C,134.0,4.0,129.0*,28.0,-2.0*[inhibitor],-4.0,99.0
CCOC(=O)c1cnc2cc(C)nn2c1C,87.0,1.0,74.0*[inhibitor],-10.0,102.0,10.0,101.0
O=C1CC(N2CCN(c3ccc(F)cc3)CC2)C(=O)N1c1ccc2c(c1)OCO2 (stereo not drawn),1.0*[inhibitor],2.0,2.0*[inhibitor],-84.0,103.0,4.0,102.0
C=CCn1c(=O)c2ccccc2n2c(SCC(=O)NCc3cccs3)nnc12,102.0,0.0,103.0,2.0,x,x,x
O=C(COC(=O)CNC(=O)c1ccccc1)Nc1ccc(S(=O)(=O)N2CCOCC2)cc1,109.0,0.0,108.0,0.0,x,x,x
Cc1ccc(NC(=O)CN(C)CC(=O)Nc2ccc(F)c(F)c2F)c(Cl)c1,98.0,0.0,98.0,-2.0,x,x,x
CCCCCCc1cc2cc(S(=O)(=O)c3ccc(F)cc3)c(=O)oc2cc1O,103.0,0.0,138.0*,0.0,105.0,-1.0,104.0
CCn1cc(Br)c(C(=O)NCc2ccco2)n1,65.0,0.0,43.0*[inhibitor],-25.0,101.0,-3.0,101.0
CCN(CC)CCNC(=O)C(=O)NCC1OCCN1S(=O)(=O)c1cccs1 (stereo not drawn),137.0*,0.0,103.0,20.0,109.0,5.0,101.0
Cc1ccc(Nc2nc(N)c3ccccc3n2)cc1Cl,152.0*,1.0,110.0,7.0,138.0,33.0,106.0
CCOc1ccc(NC(=O)CN(C)C(=O)c2cc(C)nc3ccccc23)cc1OCC,x,3.0,x,x,x,x,x
CCn1nnnc1-c1ccc(OC)c(S(=O)(=O)Nc2ccc(S(N)(=O)=O)cc2)c1,92.0,0.0,89.0,-1.0,x,x,x
COc1ccc(NC(=O)COC(=O)CNC(=O)c2cc(OC)c(OC)c(OC)c2)cc1,105.0,0.0,145.0*,0.0,104.0,4.0,103.0
C[C@H](CO)N1C[C@H](C)[C@@H](CN(C)S(=O)(=O)c2cccs2)Oc2ccc(NS(=O)(=O)c3cn(C)cn3)cc2C1=O,x,0.0,x,x,x,x,x
Clc1ccc(Sc2oc(/C=N/n3cnnc3)cc2Br)cc1,91.0,0.0,99.0,2.0,x,x,x
CCn1c(SCC(=O)N=Nc2c(O)[nH]c3ccccc23)nc2ccccc21,101.0,0.0,145.0*,1.0,105.0,7.0,107.0
CCNC(=S)N(CCc1c(C)[nH]c2ccc(F)cc12)Cc1cccnc1,133.0,0.0,107.0,35.0*,121.0,12.0,103.0
CCOC(=O)C(NC(=O)NCc1ccccc1)(OCC)C(F)(F)F (stereo not drawn),108.0,0.0,109.0,0.0,x,x,x
CCN(CC)S(=O)(=O)c1ccc(NS(=O)(=O)c2ccc(O)c([N+](=O)[O-])c2)cc1,109.0,0.0,144.0*,0.0,98.0,-4.0,99.0
Cc1no[n+]([O-])c1COc1ccc(/C=C(\C#N)C(N)=O)cc1,104.0,3.0,134.0*,1.0,105.0,3.0,100.0
Cc1cc(C(=O)C(=O)NC(C)C)c(C)n1-c1ccc([N+](=O)[O-])cc1,89.0,2.0,80.0*[inhibitor],-3.0,99.0,-2.0,100.0
Cc1ccn2c(=O)nc(SCC(=O)NCc3ccccc3)nc2c1,x,3.0,x,x,x,x,x
Cc1ccc(S(=O)(=O)c2cc(OC(=O)c3ccco3)ccc2OC(=O)c2ccco2)cc1,101.0,0.0,128.0*,-1.0,96.0,-8.0,104.0
O=C(/C=C/c1ccc(Cl)c([N+](=O)[O-])c1)Nc1cccc(NC(=O)c2ccco2)c1,112.0,1.0,143.0*,0.0,107.0,1.0,103.0
COc1ccccc1-c1cc(C(F)(F)F)nc(S(=O)(=O)CCCC(=O)N2CCOCC2)n1,100.0,6.0,100.0,6.0,x,x,x
SMILES,MEKK2wt PB1 HTS,GRK2 aptamer HTS,MEKK3 PB1 HTS,MEKK2mut PB1 HTS,MEKK2wt confirm,MEKK2mut-MEK5,MEKK3-MEK5 inh
CN[C@H]1CC[C@@H](c2ccc(Cl)c(Cl)c2)c2ccccc21,176.0*!,2.0,112.0,18.0,117.0,19.0,102.0
FC(F)(F)c1cccc(NC(=S)N(CCCN2CCCC2)Cc2cccn2Cc2ccc(Cl)cc2)c1,243.0*,0.0,93.0,6.0,259.0*,64.0,104.0
CCOC(=O)N1CCN(c2c(-c3ccc(C)c(C)c3)c(=O)c2=O)CC1,98.0,0.0,97.0,0.0,x,x,x
COc1ccc(S(=O)(=O)N2CCC(C(=O)NCCc3ccc4c(c3)OCO4)CC2)cc1,56.0,2.0,48.0*[inhibitor],-26.0,106.0,-1.0,102.0
O=C(C1=COCCO1)N1CCN(S(=O)(=O)c2cccc(Cl)c2Cl)CC1,102.0,2.0,99.0,1.0,x,x,x
CCC[C@@H](CN1CCC[C@H]1CN1C(N)=NC[C@H]1C(C)C)N1C[C@@H]([C@H](C)CC)N(CCCC2CCCC2)C1=N,x,0.0,x,x,x,x,x
O=C(c1ccc(S(=O)(=O)N2CCCC2)cc1)N1CCN(S(=O)(=O)c2cccc(F)c2)CC1,95.0,x,94.0,-4.0,x,x,x
COc1ccccc1NC(=O)c1ccc(NC(=O)COC(=O)C2CCCCC2)cc1,112.0,0.0,137.0*,1.0,106.0,-1.0,108.0
Cc1ccc2oc(-c3cccc(N)c3)nc2c1,96.0,0.0,97.0,-4.0,x,x,x
Cc1ccc(/C=N/NC(=O)c2ccco2)cc1,78.0,3.0,63.0,-25.0,x,x,x
CCCc1cc2c(=O)c(-c3ccccn3)coc2cc1OC,101.0,3.0,102.0,4.0,x,x,x
Clc1ccc(/C(Cc2nc3ccccc3[nH]2)=N\Nc2ccccc2)cc1,153.0*,6.0,110.0,42.0,138.0,13.0,108.0
CCOc1ccc(-c2c(C)sc3nc[nH]c(=O)c23)cc1,112.0,0.0,104.0,7.0,x,x,x
Cc1cc(Br)ccc1NC(=O)CCSc1ccccc1,97.0,2.0,100.0,4.0,x,x,x
Nc1cccc(-c2nc3cc(S(=O)(=O)c4ccc5oc(-c6cccc(N)c6)nc5c4)ccc3o2)c1,71.0,0.0,69.0*[inhibitor],-27.0,86.0,-18.0,92.0
Cc1cc(C2=NNC(=NC3CC3)SC2)c(C)n1-c1c(C)n(C)n(-c2ccccc2)c1=O,101.0,0.0,104.0,0.0,x,x,x
CCCN1C(=O)c2cccc3c(N4CCCCC4)ccc(c23)C1=O,60.0*[inhibitor],3.0,87.0,-4.0,97.0,0.0,102.0
CCCSc1nnc(-c2ccccc2N)c(=O)[nH]1,102.0,0.0,104.0,3.0,x,x,x
OC(CN1CCOCC1)Cn1cnc2ccccc21 (stereo not drawn),105.0,0.0,100.0,2.0,x,x,x
COc1ccc(OC)c2sc(N(CCN(C)C)C(=O)c3ccc4ccccc4c3)nc12,134.0,0.0,105.0,11.0,x,x,x
Clc1ccc(-c2csc(Nc3ccccc3)[n+]2Cc2ccco2)c(Cl)c1,101.0,x,103.0,-3.0,x,x,x
CN(CC(=O)Nc1ccc(F)cc1)C(=O)CN1C(=O)NC2(CCCCC2)C1=O,x,1.0,x,x,x,x,x
CN1CCN(c2nc(-c3ccccc3)nc(-c3ccccc3)c2C#N)CC1,146.0*,0.0,116.0,22.0,122.0,10.0,100.0

# Source: PubChem
